# Out of some 67,000 compounds screened, about 300 (0.45%) showed an effect of 50% or more. What follows is part of a selection rich in strong results, with near analogues and random picks from the rest.
# Molecular target: Polyketide synthase Pks13 (Mycobacterium tuberculosis (strain ATCC 25618 / H37Rv)) (UniProt I6X8D2)
# Assay: Mycobacterium tuberculosis Polyketide synthase 13 Thioesterase (PKS13)
# Type: functional
# Set-up: scale not given: in the data most compounds retested in dose-response had high values
# Details: 30 µM
# Polyketide synthase Pks13 (Mycobacterium tuberculosis (strain ATCC 25618 / H37Rv)), sequence (I6X8D2 whole entry): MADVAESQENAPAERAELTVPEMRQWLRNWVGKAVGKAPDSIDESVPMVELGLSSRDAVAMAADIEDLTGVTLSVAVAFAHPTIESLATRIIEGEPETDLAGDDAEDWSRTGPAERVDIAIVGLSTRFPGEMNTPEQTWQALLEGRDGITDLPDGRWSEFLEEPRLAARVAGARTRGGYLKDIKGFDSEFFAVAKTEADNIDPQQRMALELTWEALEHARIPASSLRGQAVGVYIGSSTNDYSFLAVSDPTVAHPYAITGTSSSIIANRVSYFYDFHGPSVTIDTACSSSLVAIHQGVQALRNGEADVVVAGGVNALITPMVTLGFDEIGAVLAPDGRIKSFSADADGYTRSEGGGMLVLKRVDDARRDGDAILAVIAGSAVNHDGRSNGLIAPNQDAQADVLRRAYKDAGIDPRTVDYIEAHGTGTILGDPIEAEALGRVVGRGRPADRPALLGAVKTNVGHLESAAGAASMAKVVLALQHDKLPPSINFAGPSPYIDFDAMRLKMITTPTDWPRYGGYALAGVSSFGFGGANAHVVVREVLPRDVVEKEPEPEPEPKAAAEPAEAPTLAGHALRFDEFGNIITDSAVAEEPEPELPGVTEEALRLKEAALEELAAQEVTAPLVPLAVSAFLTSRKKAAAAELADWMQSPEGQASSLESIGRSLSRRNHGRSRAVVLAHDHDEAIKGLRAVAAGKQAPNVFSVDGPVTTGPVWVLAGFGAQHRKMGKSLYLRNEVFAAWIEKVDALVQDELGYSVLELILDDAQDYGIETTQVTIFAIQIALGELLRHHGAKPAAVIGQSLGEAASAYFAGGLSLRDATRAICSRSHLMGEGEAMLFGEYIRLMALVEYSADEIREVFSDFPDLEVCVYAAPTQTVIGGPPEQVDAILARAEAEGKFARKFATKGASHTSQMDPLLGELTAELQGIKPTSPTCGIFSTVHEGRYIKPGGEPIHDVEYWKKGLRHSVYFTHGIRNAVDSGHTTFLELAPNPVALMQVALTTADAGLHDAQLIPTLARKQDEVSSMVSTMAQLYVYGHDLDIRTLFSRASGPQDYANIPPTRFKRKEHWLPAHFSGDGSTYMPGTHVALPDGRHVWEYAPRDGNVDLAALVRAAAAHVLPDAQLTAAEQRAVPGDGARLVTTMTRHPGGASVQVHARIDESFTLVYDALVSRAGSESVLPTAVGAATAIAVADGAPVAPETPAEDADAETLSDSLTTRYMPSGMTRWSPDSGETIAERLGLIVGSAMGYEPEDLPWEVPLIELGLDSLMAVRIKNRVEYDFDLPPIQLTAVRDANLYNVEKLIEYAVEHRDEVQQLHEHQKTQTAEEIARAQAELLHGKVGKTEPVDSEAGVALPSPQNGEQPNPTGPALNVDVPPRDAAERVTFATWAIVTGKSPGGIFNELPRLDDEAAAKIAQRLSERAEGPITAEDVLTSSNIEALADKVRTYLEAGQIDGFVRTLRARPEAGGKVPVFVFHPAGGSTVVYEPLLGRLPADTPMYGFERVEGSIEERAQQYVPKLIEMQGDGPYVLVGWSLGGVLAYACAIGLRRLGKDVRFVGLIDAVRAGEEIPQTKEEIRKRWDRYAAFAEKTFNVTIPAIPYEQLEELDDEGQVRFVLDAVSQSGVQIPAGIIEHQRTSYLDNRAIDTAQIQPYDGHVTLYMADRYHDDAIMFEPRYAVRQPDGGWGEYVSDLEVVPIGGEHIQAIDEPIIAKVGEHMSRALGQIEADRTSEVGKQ
row,Compound,Percent Effect [%]
1,O=C(O)C1c2nc[nH]c2CCN1Cc1cc(-c2ccccc2)no1 (stereo not given),-11.2
2,c1ccc(O[C@@H]2CN(Cc3nccs3)[C@@H]3CCCO[C@@H]32)nc1,-21.3
3,COCc1nc(C(=O)N2CCCC2c2ccc(OC)cc2)cs1 (stereo not given),76.5
4,COCCNC(=O)C[C@@H]1COC[C@H]2CN(Cc3cccnc3)C[C@@H]12,7.6
5,CC1(C(=O)NCc2cccnc2Oc2ccc(F)c(F)c2)CCCNC1 (stereo not given),63.7
6,CC(C)c1cc(C(=O)N2C[C@H]3CC[C@@H]2CN(Cc2ccccn2)C3)no1,-30.6
7,CNC(=O)N1C[C@H]2N(c3ncccn3)CCC[C@@]2(C(=O)NCC2CC2)C1,-22
8,Cc1noc(C)c1CN1CC[C@H]2[C@H]1CCN2CC1CCOCC1,10.3
9,CCOc1cc(F)ccc1NS(=O)(=O)c1cc(C)c(C(=O)O)s1,4.81
10,CN1C[C@@H]2CN(C(=O)C3CC=CC3)C[C@@H]2C1=O,-9.96
11,O=C(NCC1CC1)[C@@H]1CCO[C@@H]2CCN(Cc3ccc(F)cc3)C[C@H]21,-0.289
12,COc1ccccc1CN1CCCC(Cc2nccnc2N)C1 (stereo not given),-2.41
13,Cc1cc(C(=O)N2C[C@@H]3OCCN(CCN4CCCC4)[C@@H]3C2)c(C)o1,-5.69
14,CCOC(=O)[C@@H]1[C@@H](c2ccccc2)CN2CCN(C(C)=O)C[C@H]12,0.569
15,O=S(=O)(C1CC1)N1CCO[C@@H]2CN(Cc3ccco3)C[C@@H]2C1,-22.6
16,CC(C)c1n[nH]c(C(=O)Nc2cc[nH]n2)c1Br,-20
17,COc1ccc(CNC[C@@]2(COc3cccnc3)C[C@@H](O)[C@@H](O)C2)cc1,0.869
18,COc1ccnc(N2C[C@@H]3CC[C@H](C2)N(CC2CC2)C3)n1,-40.5
19,Cc1ncc(CN2CCCC2)c2cc(C(=O)c3ccc(Br)cc3)oc12,-4.91
20,CCOCCC(=O)N1CCc2cccc(S(=O)(=O)N3CCOCC3)c2C1,59.9
21,Cc1cnc(N2CCC(c3ccccc3)CC2)nc1-c1ccnn1C,-31.6
22,O=C(C1CCOCC1)N1CC[C@H]2[C@H]1CCN2c1nncs1,-28.6
23,CNC(=O)c1cc2c(nc1NCC1CC1)CCN(S(C)(=O)=O)CC2,55.9
24,CCc1nc(N2CCCC(CO)(CCOC)C2)ncc1C (stereo not given),-19.2

row,Compound,Percent Effect [%]
1,Cc1cccc(-c2ccc(C(=O)NCC3CCOC3)c(=O)[nH]2)c1 (stereo not given),-6.84
2,COc1ccc(C(=O)NC2CCN(c3ncccn3)CC2)cc1F,-18.2
3,CCOCC1CN(C(=O)c2cccs2)Cc2cnn(CC3CC3)c21 (stereo not given),80.6
4,O=C(CSCC1CC1)N1C[C@@H]2CC[C@H](C1)N(Cc1ccccn1)C2=O,-35
5,CS(=O)(=O)N1CCO[C@@H]2CN(Cc3ccncc3)C[C@@H]2C1,-14.9
6,O=C(C1CC1)N1C[C@H]2CCCN(S(=O)(=O)c3cccc(F)c3)[C@H]2C1,-2.59
7,COCC(=O)NC[C@H]1C[C@@H]2CCN1C[C@@H]2CN1CCc2ccccc2C1,-21.5
8,N#Cc1cccc(N2CCC3(CCC(=O)N(CCCO)C3)CC2)n1,-0.0305
9,COC[C@H]1CNC(=O)[C@@H]2CCN(Cc3ccc(F)cc3)CC[C@H]12,-30.6
10,Cc1cnc(N2CCC3(CCN(CC4CCCC4)C3=O)CC2)nc1,-3.7
11,COc1ccc(-c2cc(C3CC3)c(C#N)c(N)n2)cc1F,-126
12,Cc1nc(CO[C@H]2CN(C(=O)c3ccc[nH]3)[C@@H]3COC[C@H]23)cs1,-11.9
13,Cc1ccccc1CN1CC[C@H]2C[C@H](C(=O)N(C)C)O[C@H]2C1,-13.3
14,Cn1cc(I)c(C(=O)NCCCn2cc(Br)cn2)n1,55
15,O=C(Nc1cccnc1)[C@H]1CN(C2CCCC2)C[C@H]2OCC[C@@H]12,-36.1
16,CC/C=C(\C)CN1CCC(CNC(=O)c2ccnc(N)c2)C1 (stereo not given),-25.3
17,CC1CCN(S(=O)(=O)c2cccn(CC(=O)NC3CCCC3)c2=O)CC1,3.17
18,Cc1ccc(C(=O)N2CC[C@H]3[C@@H]2CCC(=O)N3c2cccnc2)o1,-561
19,O=C(NC1CC1)[C@@H]1C[C@@H]2CCN(Cc3ccoc3)C[C@@H]2O1,-9.29
20,COc1ccc(-c2ccnc3nc(N4CCCCC4)[nH]c(=O)c23)cc1,75
21,CCOc1cc(C)ccc1NS(=O)(=O)c1cc(C)c(C(=O)O)s1,-26.3
22,O=C(NC1CCC1)[C@H]1C[C@@H]2CN(S(=O)(=O)c3ccccc3)C[C@H]1O2,-31.3
23,Cc1cccc(CN2C[C@@H](NC(=O)C3CCC3)[C@H]3COC[C@H]32)n1,-33.3
24,COc1cccc(C2CCCN2C(=O)c2cc3c([nH]c2=O)CCC3)c1 (stereo not given),43.2

row,Compound,Percent Effect [%]
1,Cc1ccc(CNC(=O)NCCCn2nc3ccccn3c2=O)s1,96.8
2,Cn1cc(CN2CC[C@@H]3[C@@H]2CCN3C(=O)Cc2cccc(F)c2)cn1,-2.13
3,O=C(c1ccc(-n2cc(Br)cn2)cc1)N1CCN(c2cnccn2)CC1,81.5
4,CCc1ccc(C(O)CN2CCN(c3cccc(OC)c3)CC2)cc1 (stereo not given),56.5
5,Cn1cc(-c2ncc3c(c2C(=O)O)CCN(CC2CCOC2)C3)cn1 (stereo not given),111
6,c1cnn(CCCO[C@@H]2CC[C@H]3[C@H]2OCCN3CC2CC2)c1,-15.8
7,CCS(=O)(=O)N1CCC(CSc2ccccc2)C1 (stereo not given),9.93
8,Cc1c(C2=NS(=O)(=O)N(C)C(C(=O)Nc3ccc(Br)cc3)=C2)cnn1C,47
9,Cc1cc(C)n(-c2cncc(NCCNC(=O)C3CCCC3)n2)n1,40.3
10,Cc1noc(C)c1CN1C[C@@H]2CCCO[C@@H]2[C@H](NS(C)(=O)=O)C1,-27.6
11,O=C(c1cnco1)N1C[C@@H]2CC[C@H](Oc3ccccc3F)[C@@H]2C1,6.58
12,COCC(=O)N1CCc2cccc(S(=O)(=O)N3CCOCC3)c2C1,-3.94
13,COc1ccccc1N1CCC(CNCc2ccc(C#N)cc2)C1 (stereo not given),-12.2
14,CC1(c2[nH]ncc2C(N)=O)CCN(c2ncccn2)CC1,-9.79
15,c1csc(-c2noc(CCCN3CCCC3Cn3cncn3)n2)c1 (stereo not given),111
16,Nc1cc(C(=O)NCC2CCN(Cc3cccc(O)c3)C2)ccn1 (stereo not given),-14.3
17,Cc1cc(C)c2cc(CNCc3cccnc3)c3nn(C)c(=O)n3c2c1,112
18,COCC(=O)N1CCC(c2cc(C(F)(F)F)n3ccnc3n2)CC1,61.5
19,Cn1cc(CN2C[C@@H](NC(=O)c3cscn3)[C@H]3OCCC[C@H]32)cn1,-41.4
20,Cc1nc(CN2C[C@@H]3CN(C(=O)c4ccco4)C[C@@H]3C2=O)cs1,-4.47
21,Cc1ccc(OCc2occc2C(=O)N2C[C@@H]3[C@@H](CN(C)C)[C@@H]3C2)cc1,-36.4
22,NC(=O)c1cc(-n2cc(-c3cccc(C(=O)O)c3)cn2)cs1,-18.4
